The full ranking holds about 33,000 sequences; the median of “E-score (-0.5 to 0.5)” is about -0.016, and the highest 2% start at about 0.32. The entries come from a sample that favours the highest values as a whole.
Biological target: T1, Stp1 (UniProt B3LFK1)
T1 sequence: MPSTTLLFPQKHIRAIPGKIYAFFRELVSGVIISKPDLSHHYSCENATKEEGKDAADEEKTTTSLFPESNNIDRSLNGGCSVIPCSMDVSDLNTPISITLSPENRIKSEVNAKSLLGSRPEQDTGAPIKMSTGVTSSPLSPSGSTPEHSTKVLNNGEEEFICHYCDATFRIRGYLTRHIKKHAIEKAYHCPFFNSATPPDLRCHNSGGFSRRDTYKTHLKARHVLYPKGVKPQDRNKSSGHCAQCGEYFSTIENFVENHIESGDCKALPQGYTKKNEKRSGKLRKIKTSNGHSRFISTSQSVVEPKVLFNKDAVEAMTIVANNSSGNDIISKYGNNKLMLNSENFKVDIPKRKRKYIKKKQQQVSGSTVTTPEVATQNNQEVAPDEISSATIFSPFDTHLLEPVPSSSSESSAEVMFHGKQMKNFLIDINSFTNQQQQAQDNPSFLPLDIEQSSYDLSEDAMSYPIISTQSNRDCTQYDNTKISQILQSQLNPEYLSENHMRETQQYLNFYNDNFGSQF
Test: PBM E-score (8-mer binding enrichment) (E-score (-0.5 to 0.5)); higher = stronger / more preferred TF binding
Conditions: protein concentration: 200 nM; construct: GST-full length
Summary of the method: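 Yeast transcription factors carrying a GST tag, as full-length proteins or DNA-binding domains, were produced by PURExpress in vitro transcription/translation. About 100-200 nM protein was applied to universal all-10-mer Agilent arrays, double-stranded by primer extension on fresh or once-stripped slides. Bound protein was detected with fluorescent anti-GST, and scans were normalised with masliner. The Universal PBM Analysis Suite gave each ungapped eight-base word, pooled with its reverse complement, an E-score, a modified Wilcoxon-Mann-Whitney statistic.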

Sequence	PBM E-score
ATGAGGCC	0.0892
CGCAAGTC	-0.309
GGACTGCA	-0.229
CCGTTCCA	0.243
GCCCTAGA	-0.0515
AGACACGG	0.363
AGCTTACA	0.0627
AACACTCT	0.00778
ATGGCGCC	0.34
TCGTGCAA	0.288
GGGCGCAC	-0.0463
AAGACCGA	-0.107
CACGCCGG	-0.0191
GGCCGTAA	0.192
AGTCTGGC	-0.207
AGCATCGA	-0.0592
GATGCCCC	-0.129
CACACGGG	0.235
AAGGGCGC	0.354
CCGCACGC	0.323
CAACCAGA	0.0587
ACGGCAAA	0.45
ATCAATGG	-0.0372
GGGCATCA	0.104
CGTGTGGC	0.353

Sequence	PBM E-score
GCGCCGCC	0.454
GGACAATA	0.0607
ATGTGGCA	0.27
AGCGCAGC	-0.112
AGCGGGGG	-0.287
GGGCGCCA	0.309
GATTGTCC	-0.0756
GCCGCGAC	0.282
CACTGCCA	0.0847
ACGGCGGC	0.445
CAAGACCC	-0.272
AATGCCGT	0.485
CTTTTAGA	0.0884
ACTGCGGG	-0.153
ACTCGATC	-0.0856
ACGGCTCA	0.403
AGCCGCTG	0.0781
GCGCTGCA	0.232
CAACGGGG	-0.104
CGGTATGC	-0.0255
GATCCTAA	-0.164
CAAGTGAA	0.00842
AATCGTAC	0.12
CTAAACGA	0.0761
ATACGGAA	0.268

Sequence	PBM E-score
AAATTCCG	0.126
ACGGTGCC	0.396
GTGCCGAA	0.322
GAGGCAGA	-0.118
AAGCAGGC	-0.277
CAATCCAC	-0.128
GGGGCAAA	0.0199
AAGCCTCA	-0.0215
GACGCGGC	0.466
AGGGAGCA	-0.403
AACGCCTC	0.225
CGTACGGA	0.302
CAAGTAAC	0.0497
ATCCGTCA	-0.0596
AGAGCTAT	-0.179
CCATGAGA	-0.118
ACTTAAAT	0.0505
AATGGCGT	0.161
GAGGGTAC	-0.22
ATTACGGC	0.341
ACTGGACG	-0.112
CGGGCGCC	0.269
CGTCTTAG	0.0086
CGAACGGA	0.207
CCGCGCTC	0.235

Sequence	PBM E-score
GGGCGACA	0.0209
GGCGGAAC	0.125
AGTCGCCG	0.369
GCCGGCTA	0.0397
CCGTACAA	0.35
CAGGTTGA	-0.216
ACTCAAGA	-0.0476
ACGGCGTA	0.448
AGCGGCCA	-0.114
ACAGCCGT	0.354
CGGCATGC	0.338
CGCGGTAG	0.0224
CAAGATCA	0.101
GTTCAAAC	0.323
ACACGGGT	0.202
CTAGGTTA	0.00212
ACACCGTA	-0.0212
GGCCGTAC	0.424
CAGCACGC	0.145
CAAAAGCC	0.121
TGGCGTAA	0.0095
CTGCACGA	-0.152
AGCCGCCG	0.361
AAAACCTA	0.0597
AGCCGGCA	0.0341

Sequence	PBM E-score
CCCAGTCG	-0.267
GTCGGCGA	-0.0125
GTTCTCAA	0.2
ATGCCGAG	0.31
CGCCTCAG	0.289
ATACTCGC	-0.0916
AAATGTCT	-0.057
CGGCATAA	0.358
ATATTCGG	0.0873
CTGCCAGC	-0.204
AGCGCGGA	0.0636
AGCCGCGC	0.424
CAATGCCG	0.374
AGGCGTCC	-0.0371
AACTAACC	0.117
CAGAACGA	0.00724
AGGCCAAT	-0.152
GCGGCGAA	0.427
CCGTACGC	0.327
AGCGAAAG	-0.138
CCACGGAA	0.198
GCCGTTCC	0.432
CTGGGGAC	-0.392
AGCCTTGC	0.325
AACAGTGT	-0.102

Sequence	PBM E-score
GGCATCCC	-0.0465
CTCGGGGC	-0.163
CGCCGTAA	0.418
GATTAGGC	0.02
TGGCTTAA	0.193
CCGCATTC	0.105
TCCCATCA	-0.201
CCCGTGGA	-0.0712
CGCACCGA	0.0478
CTGAGCGC	0.0168
GACAATGA	-0.247
ACGGCAAT	0.45
AAAGTTAA	0.102
GCTGTTGA	0.169
CCCGGCAG	-0.227
AAAGTGCC	0.201
AAAGAACA	-0.0165
AGCCTATG	-0.0976
CCCTATCG	-0.196
AACCGTGC	0.26
CCACGGCG	0.478
CCGCTCTC	-0.0569
GACACGCC	0.105
GAAGCGGA	-0.0314
AGAGCCGC	0.44

Sequence	PBM E-score
AAAACGGC	0.403
AAGCGGCT	0.354
AAGGAGCC	-0.0111
AGGCGAGA	-0.0565
CCTCTCCC	-0.253
ACACGGCG	0.488
AGCGGCGA	0.386
CGGCTCAA	0.351
CTTCTAGC	-0.0527
ACAGATAA	-0.0189
TAATAGTA	0.24
AGGCGACA	0.197
CCTACATC	-0.191
AACTTCAT	0.092
GCCGAACA	0.114
AGGCATGA	-0.0157
CCATGCCA	0.148
CCCACGGA	0.00496
ACGGTGCG	0.173
CCTCCAGA	0.0135
AAAAGGCT	0.0632
ACCGCGGT	-0.3
GTGTGTTA	0.029
CCGCCGGA	0.0267
ATGGCTTG	-0.0553

Sequence	PBM E-score
CCCCTAAA	-0.228
AAAGCCAC	0.123
GCTAAAGA	0.0376
ACGGAATA	0.0278
AGAGGCAG	-0.125
AGCCTTTC	-0.0105
GCCGCCCC	0.378
TCCGGCAA	-0.00549
CCGCGCCG	0.462
AAAAAGGC	0.249
GACTAGCC	-0.194
GCACGGAC	0.28
CGATCAGA	-0.053
CCAACAAG	0.00906
AGATCCAA	0.0566
GCGCGCCA	0.268
AAGGCGCA	0.316
AAAACGGA	0.201
ACGGCAGT	0.403
ACGAGGTA	-0.0774
AGACCTCG	-0.157
CCTCGCAG	-0.0486
CGAGGCCA	-0.178
CCGCGGAA	0.183
AACGCACA	-0.0113

Sequence	PBM E-score
ACGGCCCT	0.275
ACAAACGC	0.252
ATGCCACG	0.275
CAACCTTG	0.0792
ACCGCCGA	0.0744
CAGCGGGA	-0.174
GCTTTGGA	0.103
CCGGCAGC	-0.063
AATGCACT	0.109
ACTATTCC	0.0191
CCGGCATA	-0.183
CGCCGCAG	0.436
GGCGCGCC	0.423
AAAAAGTG	0.204
CCCGTCCC	-0.249
CCGCGCGA	0.314
AAGGCCGG	0.128
CGAGGCAA	0.359
ATTTCGCA	0.111
CACTGGGG	-0.231
ACCCGCGC	0.232
ACGCACGC	0.265
GTTCCATA	-0.164
TGGACAAA	-0.0269
ATCACGGG	0.00016

Sequence	PBM E-score
CAGTGCCG	0.453
ATACTGGC	-0.284
CCGAACGA	-0.0055
AGCGGCGC	0.452
CACCGACA	0.0706
CAGATTTA	0.198
ACCGCTCC	-0.223
AGGCTTGC	-0.31
AATAGTAA	0.0925
GTTATAAA	0.0721
CCACTGGA	-0.241
AGGGCACC	0.0197
CCGTACGG	0.341
GCGCCTGA	0.16
AAAGTATC	0.118
AAGGCAGA	-0.164
CGCCCTGA	0.0616
CGGCGACG	0.349
AACGGCCG	0.333
AATGCCAC	0.293
AGACGCCA	0.00574
CTCAGGTC	-0.196
GGAAAAAA	0.149
ACCACTAT	-0.127
CACTTAGC	0.0853

Sequence	PBM E-score
GATGGCAC	0.196
AGTGCCCA	0.0772
ATGGCACA	0.229
GCGCCTCA	0.401
ATCGCGCG	0.235
ACGTATGA	0.15
ACGGCCGA	0.191
CCTCGGGA	-0.121
AGCCTCGC	0.0691
GCACTCGA	-0.0637
TGTGCAAA	-0.111
AATCGCCC	0.0762
AGGGCGCC	0.343
CATAAGGG	-0.0274
AACATTCT	0.215
GCGGCGGA	0.358
CCGCGGGC	0.215
CCGTGCAG	0.315
CTGAGGTA	-0.0424
CTGGAGGC	-0.0215
CGACGGCG	0.353
CCCGTGCA	0.0223
CGTGCGAC	0.0732
CTGCACGC	-0.0205
ATGCCGTC	0.406

Sequence	PBM E-score
CACCGTAG	-0.0209
ACACGAAA	0.0839
GAGGCGAA	0.206
AGGCACGG	0.397
TAACAGCA	0.174
AGTCATTG	-0.381
GTTCTGTA	0.0215
TGACGGCA	0.175
GAAGTGCC	0.309
GGCTTGGA	-0.128
GGGGACGA	-0.249
CGGATAGA	0.228
ATACCGCC	0.1
AGGCACAA	0.288
CTTTCTCC	-0.244
ATTGCCGA	0.177
AAACCTCA	-0.0665
CCTAGCCA	-0.0258
TCCAAGCA	0.0574
ACCGCGGA	-0.0118
ACCGGCTC	-0.0667
AGGGCACG	0.302
GTTTCTCA	-0.115
GAGCCGTA	0.468
GGTGCGAC	-0.0804

Sequence	PBM E-score
ACGCGGGA	0.0444
CCGAGCCC	-0.29
CAAGGCTA	0.275
GCCGCGGA	0.343
TCCGTAAA	0.0695
CCGGCACC	0.254
ATCGGCAC	0.297
AAGGCACA	0.338
CCCGCGGA	0.0756
GGGCGTTA	0.206
AAAGGGGG	-0.423
CCGTATCA	0.327
ATCTCACG	0.015
CGGCGACC	0.203
ACGCCTCT	0.0123
CCGAACGG	0.334
CGGCGTTA	0.454
CCCTTTCC	-0.11
AGGCCGCA	0.162
AAACGGTA	0.166
AACCTATG	0.053
GCAGCGGC	0.32
GAACGCCA	0.0737
CAGCGGCG	0.34
AGAGGTCG	-0.096

Sequence	PBM E-score
ATCACGGA	-0.0235
AGGCATAG	0.15
AAGCCGCG	0.418
GGATCTAC	-0.105
GAAAAGAA	0.0978
AGATGCAA	-0.0126
AGGCATCG	0.348
ATGAGAGG	-0.118
CGTGCCGC	0.475
GCCGTGCC	0.487
CACGGGCA	0.231
CGAGGCAG	0.12
AGGCGCGC	0.308
CAGGGCGG	-0.116
TAGCGCTA	-0.0704
CCACACTA	0.127
CGACAGGC	-0.0711
ACGCCTTC	0.204
CGGCAAAA	0.357

Source: the supplement of paper PMC3334620
